Screening results (PubChem BioAssay)
An excerpt weighted towards active compounds, which were near 3.5% of everything screened.
mHTT-CaM PPI inh = inhibitors of human mutant huntingtin-calmodulin interaction. AlphaScreen His-mHTT/GST-CaM binding, luminescence. P42858. actives 3.6% (n = 190,000). inhibition, % at 15 µM. AID 1671202;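 also: 0% = both proteins with DMSO and 100% = one protein alone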
Pf apPOL inh = Pf-apPOL DNA polymerase inhibition; AID 1794808; actives 0.25% (n = 210,000); Recombinant Pf-apPOL, molecular beacon fluorescence, 1.5 h; inhibition, % at 10 µM
Starred values were filed as active, the others as inactive; x = no result given; + = active, no number; ! = not active in a repeat. Rule as the data show it: active = inhibition above about 50%; inactive = the rest.

SMILES | mHTT-CaM PPI inh | Pf apPOL inh
CC1C(=O)N(c2ccc(F)cc2)CCN1C(=O)C1CC1 (configuration not stated) | -3.3 | -1.0
CCc1nc(C2CCCN2S(=O)(=O)c2cccc3cccnc23)n[nH]1 (configuration not stated) | -0.7 | 0.2
O=C1CC(c2ccccc2Cl)CC2=C1C(c1coc3ccccc3c1=O)Nc1ccccc1N2 (configuration not stated) | 26.0 | 10.2
CCCN1CCCc2cc(CCNC(=O)C(=O)Nc3cccc(SC)c3)ccc21 | 65.4* | -2.2
CC(C)c1ccc(CNC(=O)c2nc3cccnc3n(C)c2=O)cc1 | 62.3* | 0.3
Cc1nc2cc(-c3noc(-c4ccccc4C)n3)ccc2o1 | -14.0 | 1.4
Cc1cc(Oc2ccc(NC(=O)CC(C)(C)C)cn2)ccc1F | -24.8 | -3.8
Cc1ccc(C2Nc3ccccc3NC3=C2C(=O)CC(c2ccccc2F)C3)cc1 (configuration not stated) | 39.0 | -3.8
O=[N+]([O-])C(/C=C(\Cl)[N+](=O)[O-])=C1Nc2ccccc2N1 | 88.0* | 2.8
Cc1cccc(CN2CCCn3nc(C(=O)NCc4ccc(N(C)C)cc4)cc3C2=O)c1 | 54.9* | -0.3
COCC(C)(O)CNC(=O)C(=O)Nc1cccc(F)c1 (configuration not stated) | -9.3 | -0.6
Cc1ccc(C(=O)N2CC(=O)Nc3ccc(F)cc3C2c2ccccc2)cc1C (configuration not stated) | 31.0 | -5.5
CCCCNC(=O)C1CCCN(c2ncc(-c3ccc(F)cc3)cn2)C1 (configuration not stated) | 47.5 | 0.2
Nc1ncnc(NCCC(c2ccccc2)c2ccccc2)c1[N+](=O)[O-] | 1.0 | 0.7
Cn1c(C2CCN(C(=O)c3ccccc3C(F)(F)F)C2)nc2cccnc21 (configuration not stated) | 3.3 | 0.0
c1ccc(NC(c2ccccc2)c2ccncc2)cc1 (configuration not stated) | 4.7 | -2.3
Cc1cccc(N2CCN(C(=O)c3cn4ccc(C)cc4n3)CC2)c1 | 0.3 | -3.0
C[C@@]1(C(=O)NN)C[C@]1(C)C(=O)NN | x | -5.5
CCCSc1nnc2c(n1)OC(c1cc3c(cc1[N+](=O)[O-])OCO3)Nc1ccccc1-2 (configuration not stated) | -6.0 | 4.2
FC(F)Oc1ccc(-c2cc3ccccn3c2)cc1 | 44.0 | 0.2
CCn1c(SC)nnc1-c1nn(C)c2c1CN(C(=O)CCc1ccccc1)CC2 | 13.1 | 1.1
O=C(NCc1n[nH]c(=O)c2ccccc12)C1(c2ccc(Cl)cc2)CCCC1 | 1.0 | -2.9
O=c1c(-c2ccccc2)c(C(F)(F)F)oc2c3c(ccc12)OCN(CCCO)C3 | -1.0 | -4.6
CCOc1nn(CC)cc1C(=O)N1CCN(c2cccc(Cl)c2)CC1 | 90.8* | -12.0
CN(CC(=O)Nc1cccc(Cl)c1)S(=O)(=O)c1ccc2[nH]c3c(c2c1)CCCC3 | 54.8* | -0.6
SMILES | mHTT-CaM PPI inh | Pf apPOL inh
COc1ccc(-c2nc3cccnc3n2C2CCN(C(=O)c3ccc(C)s3)C2)cc1 (configuration not stated) | 65.0* | -5.6
Cn1c2c(c(=O)n(C)c1=O)C(c1ccc([N+](=O)[O-])cc1)C1=C(N2)c2ccccc2C1=O (configuration not stated) | -4.0 | -4.1
CN(C)Cc1ccc2c(sc3nc4n(c(=O)c32)CCCCC4)c1O | 0.0 | -4.9
COc1ccc(C(=O)Nc2ccc(N3CCOCC3)cc2)cc1 | 5.1 | -3.4
Cc1ccc(N(C(=O)c2ccccc2)C2C=CS(=O)(=O)C2)cc1 (configuration not stated) | -4.0 | -2.7
Cc1noc(C)c1S(=O)(=O)N1CCC(n2c(C)nc3cccnc32)C1 (configuration not stated) | 12.5 | -2.3
Cc1cc(C)cc(CN2CCCN(c3cccc(NC(=O)C4CC4)c3)C2=O)c1 | 10.8 | -3.9
COc1ccc(-c2noc(-c3ccc(NCc4ccc(C)cc4)nc3)n2)cc1 | -8.4 | -0.8
C[C@@]12CCC=C[C@H]1[C@H](c1ccc(/C=C/c3ccccc3)cc1F)N(Cc1ccccc1)C2=O | 16.6 | -1.4
O=C(c1ccoc1)N1CCCC(OCc2nc(-c3cnccn3)no2)C1 (configuration not stated) | 0.3 | 1.6
COc1ccc(CCNC(=O)c2ccc3[nH]c4c(c3c2)CN(C(C)=O)CC4)cc1OC | 46.4 | -7.6
COc1cc(C(CCN2CCCC(C)C2)c2c(OC)cc(OC)c3c(C)cc(=O)oc23)cc(OC)c1OC (configuration not stated) | 13.6 | -10.7
COc1cc2c(cc1OC)C(COc1ccc(F)cc1)N(C(=O)c1ccc(F)cc1)CC2 (configuration not stated) | 57.0* | -10.2
CC(=O)C1=NN(c2ccc(C)cc2)C(=C2C(=O)c3ccccc3C2=O)S1 | x | -8.6
Cc1csc(-c2cc(S(=O)(=O)N3CCCCCC3)c(C)n2C)n1 | -8.4 | 2.0
O=C(c1cc2ccccc2[nH]1)N1CCC2(CC1)NC(=O)N(Cc1ccc(Cl)cc1)C2=O | 99.0* | -1.5
CN(C)Cc1c(O)ccc2c1OC(=Cc1cccc(Cl)c1)C2=O | 10.9 | 10.5
O=S1(=O)N=C(N/N=C/c2ccccn2)c2ccccc21 | + | x
COc1ccccc1/C=C/CN1CCN(c2ccccc2)CC1 | 32.1 | -4.4
CC1C(=O)N(Cc2cn(CCC3OCCO3)nn2)CCS(=O)(=O)N1Cc1ccc(-c2ccccc2)cc1 (configuration not stated) | 74.1* | 7.3
COc1ccc(C(=O)CC2(O)C(=O)N(CCc3ccccc3)c3ccccc32)cc1[N+](=O)[O-] (configuration not stated) | 71.1* | 15.1
CC1CC(=O)Nc2c1c(NC(=O)c1ccc(S(=O)(=O)N3CCOCC3)cc1)nn2C (configuration not stated) | 100.1* | -6.1
CCN1c2cc(C)ccc2-n2cccc2C12CCN(C(=O)Nc1ccccc1)CC2 | 51.9* | -5.9
COc1ccc(CCNC(=O)C(=O)Nc2c(C)cc(C)cc2C)cc1OC | -3.0 | -5.3
Cc1cccn2c(=O)c3cc(C(=O)NC(C)c4ccccc4)c(=N)n(C4CCCCC4)c3nc12 (configuration not stated) | 54.0* | -0.1
SMILES | mHTT-CaM PPI inh | Pf apPOL inh
Oc1ccc(-c2[nH]ncc2Oc2ccccc2)c(O)c1 | 44.0 | 2.5
O=C(CSCc1ccccc1)N1CCCC(COCc2ccccc2)C1 (configuration not stated) | 9.1 | -14.2
Cc1ccc(N=C2NC(=O)/C(=C/c3ccco3)S2)cc1 | 69.0* | -3.3
CCc1ccccc1N(CC)C(=O)c1noc2c1CCCC2 | -13.5 | 1.4
O=C(Nc1nc2c(s1)CN(S(=O)(=O)C=Cc1ccccc1)CC2)c1cnccn1 | 71.0* | 24.4
CCC(=O)N1CCCC(c2ccnc(Nc3ccc(OC)cc3)n2)C1 (configuration not stated) | -0.6 | -7.4
CCCN1CCN(C(=O)c2ccc3[nH]c4c(c3c2)CN(C(C)=O)CC4)CC1 | 7.6 | -4.6
Brc1ccc(C2C=C(c3cccs3)Nc3ncnn32)cc1 (configuration not stated) | 17.0 | -3.2
CCCCC(=O)NC(c1ccccc1OC)c1cc([N+](=O)[O-])c2cccnc2c1O (configuration not stated) | 100.0*! | -70.6
Cc1cccc(Oc2ccc(N3C(=O)C=CC3=O)cc2)c1C | 49.0 | -9.4
COc1ccc(-c2ccccc2)cc1NCc1ccc2c(c1)OCO2 | 56.9* | -2.1
COc1ccc(C=C2Oc3c(ccc4c3CN(Cc3ccncc3)CO4)C2=O)cc1 | 58.1* | -22.2
